# Laboratory results taken from PubChem BioAssay (NCATS).
# Where “and” joins values, the source holds several entries; their conditions need not be identical. Equal values may be shown once. Inconclusive results are not listed. Where a call stands in place of a potency, no number is given. Calls of active or inactive are those of the source. Unless noted, the call rests on the fitted dose curve.
# How the values were obtained:
# [1] = target: Glucocorticoid receptor (Homo sapiens) (UniProt P04150); experiment: qHTS assay for small molecule agonists of glucocorticoid receptor signaling (AID 588532; active means well fitted curve in the direction sought with a large enough effect in the signal ratio, with a control signal flat; the % refers to the signal ratio); details: HeLa MMTV-bla, beta-lactamase ratio, agonist, 18 h; stronger effect = higher value; percent of dexamethasone control, DMSO zero
# Glucocorticoid receptor (Homo sapiens), sequence (P04150 whole entry, looked up): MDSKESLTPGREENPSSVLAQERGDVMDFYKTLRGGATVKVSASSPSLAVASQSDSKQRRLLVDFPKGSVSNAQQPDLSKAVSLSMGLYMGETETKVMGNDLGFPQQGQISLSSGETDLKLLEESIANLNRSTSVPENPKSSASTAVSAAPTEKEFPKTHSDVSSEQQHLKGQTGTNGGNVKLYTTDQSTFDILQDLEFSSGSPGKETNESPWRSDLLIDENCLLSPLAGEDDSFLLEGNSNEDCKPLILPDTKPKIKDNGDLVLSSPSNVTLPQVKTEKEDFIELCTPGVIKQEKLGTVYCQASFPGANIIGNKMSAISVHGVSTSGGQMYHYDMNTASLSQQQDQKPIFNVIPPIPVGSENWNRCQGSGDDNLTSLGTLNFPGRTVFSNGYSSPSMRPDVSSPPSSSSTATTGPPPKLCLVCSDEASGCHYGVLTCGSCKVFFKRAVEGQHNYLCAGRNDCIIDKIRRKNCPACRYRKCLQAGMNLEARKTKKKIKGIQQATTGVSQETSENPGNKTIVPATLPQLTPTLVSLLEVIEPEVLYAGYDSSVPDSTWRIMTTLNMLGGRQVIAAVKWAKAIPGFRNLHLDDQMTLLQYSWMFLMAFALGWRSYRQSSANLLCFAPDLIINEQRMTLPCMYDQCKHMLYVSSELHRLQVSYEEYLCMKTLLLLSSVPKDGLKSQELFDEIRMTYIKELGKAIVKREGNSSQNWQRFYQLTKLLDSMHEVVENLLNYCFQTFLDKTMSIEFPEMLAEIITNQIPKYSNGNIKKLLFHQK
# Procedure, shortened: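 Quantitative HTS using CellSensor MMTV-bla HeLa cells in charcoal/dextran-treated serum; compounds tested up to 92 uM. After 18 h at 37 C, CCF4 dye reported reporter induction.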
# [2] = target: Glucocorticoid receptor (Homo sapiens) (UniProt P04150); experiment: qHTS assay for small molecule antagonists of glucocorticoid receptor signaling (AID 588533; active means well fitted inhibition curve with a large enough effect in the signal ratio, with a control signal flat, not every such curve was filed as active; the % refers to the signal ratio;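 further: cells stimulated with 2 nM dexamethasone as agonist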); details: HeLa MMTV-bla, GRE beta-lactamase ratio, antagonist mode, 18 h; series mostly up to 76.8 µM
# Procedure, shortened: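 Antagonist-mode qHTS: compound titrations added to GRE-bla HeLa cells, then dexamethasone 2 nM final; 18 h, 37 C. CCF4 FRET fluorescence normalized to dexamethasone and DMSO; IC50 from Hill fit.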
# [3] = qHTS assay for small molecule antagonists of peroxisome proliferator-activated receptor delta signaling (AID 588535; active means well fitted inhibition curve with a large enough effect in the signal ratio, with a control signal flat, not every such curve was filed as active; the % refers to the signal ratio;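 on max response: cells co-treated with a PPAR-delta agonist as stimulator during compound exposure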); details: HEK293T PPARd-UAS-bla, beta-lactamase FRET ratio, 18 h; 460 nm channel
# Procedure, shortened: (§1)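 HEK293T PPAR-delta-UAS-bla cells, 4000/well, 2% charcoal/dextran FBS; 5 h 37 C; cpd titration; 18 h 37 C; CCF4 2 h RT; FI 460/530 nm; Hill fit → IC50, efficacy.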
# [4] = target: Peroxisome proliferator-activated receptor delta (Homo sapiens) (UniProt Q03181); experiment: as above; details: HEK293T PPARd-UAS-bla, beta-lactamase FRET ratio, 18 h; series mostly up to 76.7 µM
# Peroxisome proliferator-activated receptor delta (Homo sapiens), sequence (Q03181 whole entry, looked up): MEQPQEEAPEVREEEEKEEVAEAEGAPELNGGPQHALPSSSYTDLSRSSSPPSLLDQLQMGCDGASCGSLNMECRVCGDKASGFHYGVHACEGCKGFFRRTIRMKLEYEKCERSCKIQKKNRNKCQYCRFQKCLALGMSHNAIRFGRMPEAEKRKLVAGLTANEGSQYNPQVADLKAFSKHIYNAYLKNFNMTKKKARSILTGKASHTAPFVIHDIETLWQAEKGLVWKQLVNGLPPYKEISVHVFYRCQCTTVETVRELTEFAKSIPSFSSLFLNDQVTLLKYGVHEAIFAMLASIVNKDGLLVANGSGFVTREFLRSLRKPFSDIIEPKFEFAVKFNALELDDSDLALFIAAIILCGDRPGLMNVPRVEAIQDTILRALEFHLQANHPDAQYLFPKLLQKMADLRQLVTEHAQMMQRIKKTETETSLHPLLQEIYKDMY
# Procedure, shortened: as §1
# [5] = target: Peroxisome proliferator-activated receptor gamma (Homo sapiens) (UniProt P37231); experiment: qHTS assay for small molecule agonists of peroxisome proliferator-activated receptor gamma signaling (AID 588536; active means well fitted curve in the direction sought with a large enough effect in the signal ratio, with a control signal flat, not every such curve was filed as active; the % refers to the signal ratio); details: HEK293 PPARg-UAS-bla, beta-lactamase ratio, 16 h, percent of rosiglitazone response, DMSO as zero; series mostly up to 76.7 µM
# Peroxisome proliferator-activated receptor gamma (Homo sapiens), sequence (P37231 whole entry, looked up): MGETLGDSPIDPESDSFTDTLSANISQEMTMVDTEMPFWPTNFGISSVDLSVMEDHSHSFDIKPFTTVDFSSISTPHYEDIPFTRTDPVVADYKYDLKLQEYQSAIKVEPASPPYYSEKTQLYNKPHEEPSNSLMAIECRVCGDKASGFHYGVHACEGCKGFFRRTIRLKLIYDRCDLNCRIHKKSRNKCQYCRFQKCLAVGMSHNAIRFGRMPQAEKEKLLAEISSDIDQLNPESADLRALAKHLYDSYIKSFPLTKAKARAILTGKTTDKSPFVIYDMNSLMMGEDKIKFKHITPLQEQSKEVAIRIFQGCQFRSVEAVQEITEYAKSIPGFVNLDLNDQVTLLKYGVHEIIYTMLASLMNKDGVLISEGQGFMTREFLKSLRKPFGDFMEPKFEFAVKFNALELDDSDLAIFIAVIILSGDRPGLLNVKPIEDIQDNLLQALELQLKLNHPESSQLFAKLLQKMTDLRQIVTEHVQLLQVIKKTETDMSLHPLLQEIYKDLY
# Procedure, shortened: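 Ratiometric blue/green fluorescence (405 nm excitation; 460 and 530 nm emission) from CCF4-loaded HEK293 reporter cells serves as signal. Exposure to test compounds lasts 16 h at 37 C in medium containing 1% charcoal/dextran-treated serum.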
# [6] = target: Peroxisome proliferator-activated receptor gamma (Homo sapiens) (UniProt P37231); experiment: qHTS assay for small molecule antagonists of peroxisome proliferator-activated receptor gamma signaling (AID 588537; active means well fitted inhibition curve with a large enough effect in the signal ratio, with a control signal flat, not every such curve was filed as active; the % refers to the signal ratio;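 further: reporter cells co-stimulated with 50 nM rosiglitazone agonist during compound treatment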); details: HEK293 PPARg-UAS-bla, beta-lactamase ratio, antagonist mode; series mostly up to 76.8 µM
# Procedure, shortened: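 Antagonist mode, beta-lactamase reporter in HEK293; charcoal/dextran FBS 1%; 3000 cells/well, 37 C 6-6.5 h; cpd titration + rosiglitazone 50 nM final, 16 h 37 C; CCF4, 2 h RT; 460/530 nm; Hill fit → IC50, efficacy.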
# [7] = target: Vitamin D3 receptor (Homo sapiens) (UniProt P11473); experiment: qHTS assay for small molecule antagonists of vitamin D receptor signaling (AID 588541); details: HEK293T VDR-UAS-bla, beta-lactamase ratio, antagonist mode; series mostly up to 76.7 µM;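 further: receptor activated by calcitriol during compound treatment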
# Vitamin D3 receptor (Homo sapiens), sequence (P11473 whole entry, looked up): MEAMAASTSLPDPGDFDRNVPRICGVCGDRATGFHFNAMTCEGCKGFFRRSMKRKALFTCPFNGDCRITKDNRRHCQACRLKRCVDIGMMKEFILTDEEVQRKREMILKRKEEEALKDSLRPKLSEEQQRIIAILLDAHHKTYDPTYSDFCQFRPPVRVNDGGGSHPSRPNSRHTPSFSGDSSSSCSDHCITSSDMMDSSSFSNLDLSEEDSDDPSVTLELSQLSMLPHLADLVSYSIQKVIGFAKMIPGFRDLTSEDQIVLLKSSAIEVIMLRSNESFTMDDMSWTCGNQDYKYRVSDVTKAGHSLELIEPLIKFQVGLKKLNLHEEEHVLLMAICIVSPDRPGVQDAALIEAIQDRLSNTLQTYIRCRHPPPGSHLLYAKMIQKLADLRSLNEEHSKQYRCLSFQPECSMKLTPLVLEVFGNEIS
# Procedure, shortened: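 Antagonist-mode beta-lactamase reporter assay: HEK293T VDR-UAS-bla cells were exposed to titrated compound alongside 1-alpha,25-dihydroxyvitamin D3 at 3 nM final for 16 h. Values were normalized to the 50 nM agonist control and DMSO basal, with IC50 and efficacy from Hill equation fits.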
# [8] = target: Vitamin D3 receptor (Homo sapiens) (UniProt P11473); experiment: qHTS assay for small molecule agonists of vitamin D receptor signaling (AID 588543); details: HEK293T VDR-UAS-bla, beta-lactamase ratio, 16 h; series mostly up to 76.8 µM
# Procedure, shortened: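 Agonist-mode beta-lactamase reporter: HEK293T VDR-UAS-bla cells in charcoal-stripped 2% FBS, compound series 16 h 37 C, CCF4 2 h RT. EC50 from Hill fit, scaled against DMSO and 50 nM calcitriol control.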
Compound,activation [1],outcome [2],max response [3],Potency [4],outcome [5],outcome [6],outcome [7],outcome [8]
Cc1cccc2sc(N)nc12,-9.53% (inactive),inactive,24.8%,inactive,inactive,inactive,inactive,inactive
Cc1cc(C)cc([N+](=O)[O-])c1,-8.13% (inactive),inactive,-43.4%,inactive,inactive,–,inactive,–
CC(=O)c1nccs1,-5.55% (inactive),inactive,-6.53%,inactive,inactive,–,inactive,inactive
O=C1OC(=O)c2cc([N+](=O)[O-])ccc21,5.66% (inactive),inactive,9.55%,inactive,inactive,inactive,inactive,inactive
C=C(C)C(=O)OCCCCCC,8.12% (inactive),inactive,4.68%,inactive,inactive,inactive,inactive,inactive
O=C(Cl)c1c(Cl)cccc1Cl,-4.67% (inactive),inactive,-5.79%,inactive,inactive,–,–,–
Cc1ccc(C#N)cc1,-8.98% (inactive),inactive,-7.41%,inactive,inactive,inactive,–,inactive
CNc1ccccc1,19.8% (inactive),inactive,-16.9%,inactive,inactive,–,inactive,inactive
O=C(O[C@@H](C(=O)O)[C@@H](OC(=O)c1ccccc1)C(=O)O)c1ccccc1,-3.12% (inactive),inactive,-10.6%,inactive,inactive,inactive,–,–
C=CC(=O)NC(C)C,2.34% (inactive),inactive,-15.9%,inactive,inactive,inactive,inactive,inactive
CCCCC(=O)N(C)C,-1.2% (inactive),inactive,-15%,inactive,inactive,–,inactive,inactive
O=c1[nH][nH]c(=O)c2cc([N+](=O)[O-])ccc12,0.885% (inactive),inactive,10.6%,inactive,inactive,inactive,inactive,–
CCNS(=O)(=O)c1ccc(C)cc1,-0.758% (inactive),inactive,8.52%,inactive,inactive,–,–,–
O=C1OC(=O)c2c(Br)c(Br)c(Br)c(Br)c21,-2.08% (inactive) and -7.32% (inactive),inactive,19.7% and -28%,inactive,inactive,inactive,inactive,inactive
O=[N+]([O-])c1c(Cl)cc(Cl)cc1Cl,0.964% (inactive),inactive,0.0891%,inactive,inactive,inactive,inactive,inactive
CC(C)N(C)C,0.0793% (inactive),inactive,-0.77%,inactive,inactive,inactive,–,inactive
CC(C)=CCC/C(C)=C/C=O,-2.98% (inactive) and -2.55% (inactive),inactive,-1.69% and 16.6%,inactive,inactive,–,inactive,–
O=[N+]([O-])c1ccc(Cl)cc1Cl,2.45% (inactive),inactive,2.66%,inactive,inactive,inactive,–,–
Cc1c(N)cccc1[N+](=O)[O-],-3.4% (inactive),inactive,-31.1%,inactive,inactive,–,–,–
O=C(O)c1cccc([N+](=O)[O-])c1,3.85% (inactive),inactive,27.4% and 43.1%,inactive,inactive,inactive,–,–
N#Cc1ccccc1,4.79% (inactive),inactive,-16.3%,inactive,inactive,inactive,inactive,inactive
O=C(O)c1ccc(C(=O)O)cc1,6.51% (inactive) and -2.73% (inactive),inactive,14.5% and 21.9%,inactive,inactive,inactive,inactive,inactive
O=C1NC(=O)c2cc([N+](=O)[O-])ccc21,-4.49% (inactive),inactive,-20.7%,inactive,inactive,–,–,–
CCC(C)(C)C(=O)O,-7.32% (inactive),inactive,-22.2%,inactive,inactive,inactive,inactive,inactive
C1CCC2OC2C1 (configuration not stated),-6.07% (inactive),inactive,38.4%,inactive,inactive,–,inactive,inactive
CCC(C)=O,-3.19% (inactive),inactive,-36.3%,inactive,inactive,–,inactive,inactive
Cc1c(C(=O)O)cccc1[N+](=O)[O-],-3.11% (inactive),inactive,-26.4%,inactive,inactive,inactive,inactive,inactive

Compound,activation [1],outcome [2],max response [3],Potency [4],outcome [5],outcome [6],outcome [7],outcome [8]
CC=C(Cl)Cl,-2.89% (inactive),inactive,24.9%,inactive,inactive,inactive,inactive,inactive
COC(=O)CCC(=O)OC,-3.79% (inactive),inactive,-38.8%,inactive,inactive,inactive,inactive,inactive
CC(CCl)OC(C)CCl (configuration not stated),1.48% (inactive),inactive,6.69%,inactive,inactive,–,–,–
COc1ccc(N=[N+]([O-])c2ccc(OC)cc2)cc1,9.01% (inactive),inactive,8.26%,inactive,inactive,–,inactive,inactive
N#CC1(O)CCCCC1,0.0169% (inactive),inactive,12%,inactive,inactive,–,inactive,inactive
Nc1cccc(O)c1,-1.32% (inactive),inactive,11.9%,inactive,inactive,–,inactive,inactive
CCc1ccccc1,-5.09% (inactive),inactive,15%,inactive,inactive,–,inactive,inactive
CC(C)=C1CCC(C)CC1=O (configuration not stated),-0.919% (inactive),inactive,-8.22%,inactive,inactive,inactive,inactive,inactive
CCOC(=O)C(C)C(C)=O (configuration not stated),-10.2% (inactive),inactive,–,–,–,–,–,–
O=C(O)c1cccc(Cl)c1Cl,6.71% (inactive),inactive,5.12%,inactive,inactive,inactive,inactive,inactive
CC(C)(C)c1ccc(OCC2CO2)cc1 (configuration not stated),-4.85% (inactive),inactive,18.6%,inactive,–,–,inactive,inactive
Nc1ccc(F)cc1F,-11.6% (inactive),inactive,-4.23%,–,inactive,–,–,inactive
CCCC=O,-2.2% (inactive),inactive,10.5%,inactive,inactive,–,inactive,inactive
C=CC(=O)OCCCC,6.23% (inactive),inactive,-13.6%,–,–,–,inactive,inactive
Cc1cccc(Br)c1,-2.46% (inactive),inactive,–,–,inactive,–,–,–
Cc1cc(C(=O)O)ccc1[N+](=O)[O-],1.49% (inactive),inactive,13.2%,–,inactive,–,inactive,inactive
C=CCOC(=O)COCCC(C)C,-3.64% (inactive),inactive,79.8%,–,inactive,–,–,–
ICCc1ccccc1,-2.34% (inactive),inactive,13.6%,inactive,inactive,–,inactive,inactive
CC(C)=CCl,2.68% (inactive),inactive,6.55%,inactive,–,–,inactive,–
Cc1ccc([N+](=O)[O-])c(N)c1,-0.729% (inactive),inactive,-3.65%,inactive,inactive,–,inactive,inactive
C1CCCC1,2.06% (inactive),inactive,–,–,inactive,inactive,inactive,inactive
Fc1ccccc1,1.06% (inactive),inactive,0.384%,inactive,–,–,inactive,–
CC(O)COC(C)(C)C (configuration not stated),-7.34% (inactive),inactive,-1.74%,inactive,inactive,–,inactive,inactive
CNc1ccc([N+](=O)[O-])cc1,-3.38% (inactive),inactive,–,–,inactive,inactive,–,–
CC(C)(c1cc(Br)c(OCC(Br)CBr)c(Br)c1)c1cc(Br)c(OCC(Br)CBr)c(Br)c1 (configuration not stated),11.6% (inactive),inactive,-13.7%,–,inactive,–,inactive,inactive
CC(C)C(C)C,-6.49% (inactive),inactive,–,–,inactive,inactive,–,–
CCCCCCC=O,-0.214% (inactive),inactive,-42.7%,–,inactive,inactive,inactive,inactive
